# Laboratory results: PubChem BioAssay
# The source made the active and inactive calls.
# Tests used:
# [1] = E. coli DRC41 culture turbidity changes, primary screen, E. coli filamentation inducer project, strain DRC41, OD650, 48 h (AID 1152);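 also: E. coli MC1000 strain DRC41 lacking acrAB efflux pump and sulA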; details: E. coli DRC41 (acrAB sulA), higher = more signal, called active from +8 up or from −8 down
# [2] = small-molecule binders of probe aLefty1, primary screen, biochemical, small-molecule microarray, 635/667 nm fluorescence (AID 1153); details: higher = more signal;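 also: score merges spot fluorescence with signal-to-noise ratio from the scanned slide images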
# [3] = PSAC antagonists in infected red cells, primary screen, cell-based, P. falciparum Indochina, OD700, 1 h (AID 1154); details: P. falciparum Indochina infected RBC osmotic lysis, higher = more signal, called active from +8 up or from −8 down
# [4] = PSAC antagonists in infected red cells, primary screen, cell-based, P. falciparum Indochina, OD700, 2 h (AID 1155);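 also: lysis reports solute entry through the parasite surface anion channel PSAC; channel blockers reduce lysis of infected cells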; details: P. falciparum Indochina infected erythrocytes, osmotic lysis OD700; higher = more signal, called active from +8 up or from −8 down
# [5] = osmotic lysis modulators in infected erythrocytes, primary screen, PSAC antagonist project, cell-based, P. falciparum Indochina, OD700, 3 h (AID 1156); details: higher = more signal, called active from +8 up or from −8 down
# [6] = PSAC antagonists in infected red cells, primary screen, cell-based, P. falciparum Indochina, OD700, 18 h (AID 1157); details: P. falciparum Indochina infected erythrocytes, osmotic lysis OD700, 18 h; higher = more signal, called active from +8 up or from −8 down
# [7] = modulators of S6 phosphorylation in cells, primary screen, cell-based, A549, cytoblot, luminescence, serum-stimulated (AID 1158); details: A549 phospho-S6 cytoblot, 5 h, higher = more signal;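 also: serum-stimulated A549 lung adenocarcinoma cells; signal is phosphorylated S6 detected by cytoblot immunostaining with HRP secondary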
# [8] = target: NADPH oxidase 2 (Homo sapiens) (UniProt P04839); test: NOX2-dependent H2O2 signal modulators, primary screen, NOX inhibitor project, cell-based, HEK293-NOX2, PMA-stimulated, Amplex Red fluorescence (AID 1159); details: 45 min, higher = more signal, called active from +8 up or from −8 down; also: test concentration not given here
# [9] = target: NADPH oxidase 4 (Homo sapiens) (UniProt Q9NPH5); test: NOX4-dependent H2O2 signal modulators, primary screen, NOX inhibitor project, cell-based, HEK293-NOX4, tetracycline-induced, Amplex Red fluorescence (AID 1160); details: 45 min, higher = more signal, called active from +8 up or from −8 down
# [10] = target: NADPH oxidase 5 (Homo sapiens) (UniProt Q96PH1); test: NOX5-dependent H2O2 signal modulators, primary screen, NOX inhibitor project, cell-based, HEK293-NOX5, Amplex Red fluorescence (AID 1161); details: HEK293-NOX5, ionomycin, 45 min, higher = more signal
# Sequence of NADPH oxidase 5 (Homo sapiens) (Q96PH1 whole entry, looked up): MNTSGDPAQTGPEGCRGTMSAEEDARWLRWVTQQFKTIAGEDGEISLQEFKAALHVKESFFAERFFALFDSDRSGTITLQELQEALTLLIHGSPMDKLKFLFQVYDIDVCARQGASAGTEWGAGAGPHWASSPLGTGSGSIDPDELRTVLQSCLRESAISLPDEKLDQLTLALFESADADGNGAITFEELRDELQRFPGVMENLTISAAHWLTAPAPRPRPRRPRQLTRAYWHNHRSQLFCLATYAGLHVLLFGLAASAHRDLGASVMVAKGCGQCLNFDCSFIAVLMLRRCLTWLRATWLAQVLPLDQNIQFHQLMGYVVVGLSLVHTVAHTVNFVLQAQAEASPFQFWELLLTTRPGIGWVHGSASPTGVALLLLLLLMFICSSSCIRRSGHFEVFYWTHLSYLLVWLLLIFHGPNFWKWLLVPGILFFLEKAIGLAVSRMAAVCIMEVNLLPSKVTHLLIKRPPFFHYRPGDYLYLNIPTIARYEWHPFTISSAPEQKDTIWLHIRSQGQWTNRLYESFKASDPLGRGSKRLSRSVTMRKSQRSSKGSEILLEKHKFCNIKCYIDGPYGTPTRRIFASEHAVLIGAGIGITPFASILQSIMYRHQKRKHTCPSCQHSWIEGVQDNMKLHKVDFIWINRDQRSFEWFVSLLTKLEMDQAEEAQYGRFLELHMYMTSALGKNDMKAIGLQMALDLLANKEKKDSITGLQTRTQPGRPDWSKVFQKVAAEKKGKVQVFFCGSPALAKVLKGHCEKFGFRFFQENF
# Sequence of NADPH oxidase 4 (Homo sapiens) (Q9NPH5 whole entry, looked up): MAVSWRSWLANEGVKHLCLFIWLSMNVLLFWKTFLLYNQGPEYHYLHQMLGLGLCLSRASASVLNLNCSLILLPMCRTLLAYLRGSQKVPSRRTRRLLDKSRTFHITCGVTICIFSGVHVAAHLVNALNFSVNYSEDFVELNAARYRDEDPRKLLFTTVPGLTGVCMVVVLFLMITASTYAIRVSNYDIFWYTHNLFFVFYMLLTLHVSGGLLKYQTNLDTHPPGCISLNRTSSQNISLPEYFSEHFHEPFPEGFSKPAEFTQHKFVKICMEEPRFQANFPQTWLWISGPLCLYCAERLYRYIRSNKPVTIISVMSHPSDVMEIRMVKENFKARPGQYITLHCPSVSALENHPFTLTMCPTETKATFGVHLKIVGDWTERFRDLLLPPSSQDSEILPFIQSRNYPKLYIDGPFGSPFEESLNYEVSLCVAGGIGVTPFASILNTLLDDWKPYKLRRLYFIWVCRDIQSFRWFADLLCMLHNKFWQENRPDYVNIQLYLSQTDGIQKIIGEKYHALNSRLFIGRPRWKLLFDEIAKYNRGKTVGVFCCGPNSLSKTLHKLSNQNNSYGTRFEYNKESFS
# Sequence of NADPH oxidase 2 (Homo sapiens) (P04839 whole entry, looked up): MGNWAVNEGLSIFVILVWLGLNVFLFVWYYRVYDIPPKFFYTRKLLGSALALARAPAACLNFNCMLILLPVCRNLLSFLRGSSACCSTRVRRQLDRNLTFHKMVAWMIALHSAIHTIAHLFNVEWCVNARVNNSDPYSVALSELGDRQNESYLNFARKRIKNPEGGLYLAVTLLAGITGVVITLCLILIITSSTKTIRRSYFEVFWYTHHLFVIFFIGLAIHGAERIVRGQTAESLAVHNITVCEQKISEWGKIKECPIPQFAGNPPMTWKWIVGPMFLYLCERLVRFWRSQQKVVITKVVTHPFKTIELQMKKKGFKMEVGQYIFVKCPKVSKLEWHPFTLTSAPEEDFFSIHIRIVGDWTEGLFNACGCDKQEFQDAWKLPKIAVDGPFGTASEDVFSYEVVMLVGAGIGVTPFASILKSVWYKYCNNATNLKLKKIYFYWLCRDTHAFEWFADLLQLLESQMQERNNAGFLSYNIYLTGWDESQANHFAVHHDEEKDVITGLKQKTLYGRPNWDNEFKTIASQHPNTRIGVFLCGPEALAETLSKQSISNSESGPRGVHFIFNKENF
Structure (SMILES),z-score [1],composite z-score [2],z-score [3],z-score [4],z-score [5],z-score [6],z-score [7],z-score [8],z-score [9],z-score [10]
O=C1N(Cc2ccccc2)Cc2ccccc2[C@@H]2OC(c3ccc(OCCCO)cc3)=N[C@]12CCS(=O)(=O)c1ccccc1,-0.715 (inactive),0.547,21.2 (active),4.09 (inactive),2.99 (inactive),0.492 (inactive),0.0549,-0.146 (inactive),1.23 (inactive),1.03
COc1cc(CO)cc(I)c1O[C@H]1C=C(C(=O)NCCO)C[C@@H](NCc2ccc(F)cc2)[C@@H]1O,0.548 (inactive),-0.24,21.8 (active),5.43 (inactive),4.03 (inactive),1.36 (inactive),0.325,-1.07 (inactive),-1.05 (inactive),-0.994
O=C1O[C@H](c2ccccc2)[C@H](c2ccccc2)N2[C@H]1[C@@H](C(=O)O)[C@]1(C(=O)Nc3ccc(C#CC4=CCCCC4)cc31)[C@H]2c1ccc(O)cc1,-1.14 (inactive),-0.242,-2.37 (inactive),-0.921 (inactive),-10.4 (active),-0.451 (inactive),-0.497,1.62 (inactive),-3.15 (inactive),-0.32
[N-]=[N+]=NCc1ccccc1[C@@H]1OC(c2ccc(OCCCO)cc2)=N[C@]1(CCS(=O)(=O)c1ccccc1)C(=O)NCC(O)CO (stereo not given in full),0.766 (inactive),0.546,24.8 (active),8.05 (active),0.619 (inactive),0.158 (inactive),2.02,0.861 (inactive),1.78 (inactive),2.57
CC1CC/C=C\[C@H]2OC34C=CCN(c5ccc(Cl)cc5)C(=O)[C@H]3N(CCCCCO)C(=O)[C@]4(C)C2C(=O)O1 (stereo not given in full),-0.351 (inactive),-0.101,-0.585 (inactive),0.231 (inactive),-0.175 (inactive),0.0119 (inactive),-0.157,0.57 (inactive),-0.261 (inactive),1.05
CCCC[C@@H]1C[C@H]1[C@@H](NC(=O)Cc1ccccc1)c1ccc(-c2ccccc2)cc1,-0.71 (inactive),0.369,1.1 (inactive),0.283 (inactive),0.249 (inactive),0.345 (inactive),0.871,-1.35 (inactive),-0.123 (inactive),1.09
COC(=O)C1=CC(CCCO)=CC(C2CC2)N(C)C=C1C(=O)OC (stereo not given),1.22 (inactive),-0.35,0.731 (inactive),-0.59 (inactive),0.482 (inactive),-1.41 (inactive),1.83,-0.463 (inactive),-0.122 (inactive),0.663
COc1ccc([Si](C)(C)[C@@H]2[C@@H](CC(=O)N(CCO)Cc3ccccc3)O[C@]3(C(=O)N(Cc4cccc(N5C(=O)c6cccc7cccc5c67)c4)c4ccccc43)[C@H]2C)cc1,2.02 (inactive),0.287,4.59 (inactive),0.343 (inactive),-0.667 (inactive),-0.526 (inactive),1.92,1.09 (inactive),1.09 (inactive),3
CC(C)C[C@@H]1NC(=O)[C@@H]2C[C@H](C(=O)NCCCCN(C)C)[C@H](c3cccc(OCCO)c3)N2C1=O,0.471 (inactive),0.0945,4.21 (inactive),0.239 (inactive),0.931 (inactive),0.128 (inactive),0.422,1.46 (inactive),1.13 (inactive),0.903
CC1=C[C@@]2(CO)C(=O)[C@]3(CO3)[C@@H]1[C@H]1[C@]2(C)C=C(CO)C(=O)[C@]12CO2,0.806 (inactive),-0.148,0.0442 (inactive),0.446 (inactive),0.429 (inactive),0.156 (inactive),-0.0631,-0.35 (inactive),-1.07 (inactive),-1.14
COc1ccc([Si](C)(C)[C@@H]2[C@@H](CCn3cc([C@H](O)c4ccccc4)nn3)O[C@]3(C(=O)N(Cc4ccc(N5CCC5=O)cc4)c4ccccc43)[C@H]2C)cc1,0.893 (inactive),-0.696,18.8 (active),4.31 (inactive),1.66 (inactive),1.19 (inactive),0.759,0.193 (inactive),1.08 (inactive),1.7
CCC(CC)C(O)C1C=CC2C(=O)N(c3ccccc3)C(=O)C2N1Nc1ccc(C(C)C)cc1 (stereo not given),-0.636 (inactive),0.501,1.46 (inactive),1.19 (inactive),0.741 (inactive),0.801 (inactive),-0.463,-0.743 (inactive),-4.43 (inactive),-3.75
C=CCC(OC(C)=O)[C@@H]1[C@@H](N(Cc2cc3ccccc3o2)C(=O)c2ccc(-c3ccccc3)cc2)c2cc(OCCCO)ccc2N1C(=O)c1ccc2ccccc2c1 (stereo not given in full),-0.966 (inactive),0.187,0.923 (inactive),0.354 (inactive),0.216 (inactive),0.161 (inactive),-0.109,-1.08 (inactive),-0.72 (inactive),0.869
COc1ccc(-c2nc(-c3ccccc3)c3c(c2C)CO[Si]3(C(C)C)C(C)C)cn1,-1.41 (inactive),0.0816,0.574 (inactive),-0.0994 (inactive),-0.566 (inactive),-0.278 (inactive),-0.0095,-0.783 (inactive),0.386 (inactive),-1.54
O=C1C[C@@](C(=O)NCCN2CCOCC2)(c2ccc([N+](=O)[O-])cc2)[C@@H](c2ccc(CO)cc2I)N1C1CCCCC1,0.82 (inactive),0.0688,15.3 (active),1.59 (inactive),2.94 (inactive),-0.168 (inactive),0.452,2.1 (inactive),-1.09 (inactive),-1.5
CN(C)C(=O)C1N=C(c2ccc(OCCCO)cc2)N(c2ccccc2)O1 (stereo not given),0.975 (inactive),0.0509,18.3 (active),2.14 (inactive),0.0521 (inactive),0.325 (inactive),0.296,-4.12 (inactive),-0.509 (inactive),-1.12
CCCC[C@@H](O)C1=C(COc2ccccc2)C[C@H]2C(=O)N(C)C(=O)[C@H]2[C@H]1CO,2.41 (inactive),-0.274,4.68 (inactive),-0.35 (inactive),0.241 (inactive),-1.53 (inactive),1.56,-0.69 (inactive),0.449 (inactive),0.187
C=C(CCCC)/C(=C/C[C@@H](OC(=O)c1ccncc1)c1ccccc1OCCO)c1cnc2ccccc2c1,-0.209 (inactive),0.541,20.2 (active),4.55 (inactive),1.58 (inactive),1.12 (inactive),0.759,-0.852 (inactive),0.474 (inactive),-0.524
COc1cc2c(cc1OC)CN(C(=O)[C@@H]1[C@H]3C(=O)O[C@H](c4ccccc4)[C@H](c4ccccc4)N3[C@H](c3ccc(OCCO)cc3)[C@@]13C(=O)Nc1ccc(C#CC4(O)CCCCCC4)cc13)CC2,3.13 (inactive),0.246,4.33 (inactive),1.05 (inactive),0.785 (inactive),-1.27 (inactive),2.48,0.737 (inactive),0.802 (inactive),1.82
CC(=O)c1ccc(C(O)C2C=CC3C(=O)N(c4ccccc4)C(=O)C3N2Nc2ccc(C#N)cc2)cc1 (stereo not given),-1.54 (inactive),0.192,18 (active),2.58 (inactive),1.27 (inactive),1.44 (inactive),-1.15,-2.48 (inactive),-5.89 (inactive),-4.43
CO[C@H]1O[C@H](CO)[C@@H](OC(=O)Nc2ccc3c(c2)OCO3)[C@H](OC(=O)c2cc3ccccc3[nH]2)[C@H]1OC(=O)c1cc2ccccc2[nH]1,0.599 (inactive),-0.0162,1.48 (inactive),-0.354 (inactive),-0.739 (inactive),-0.536 (inactive),1.26,-3.78 (inactive),-1.95 (inactive),-3.47
O=C1C2C=CC(C(O)c3ccc(F)cc3)N(n3cnnc3)C2C(=O)N1Cc1ccccc1 (stereo not given),-0.792 (inactive),0.041,0.138 (inactive),-0.995 (inactive),0.987 (inactive),-2.02 (inactive),1.2,-3.1 (inactive),-1.12 (inactive),-4.43
O=C1C2C=CC(C(O)c3ccc(Br)cc3)N(Nc3ccccc3F)C2C(=O)N1c1ccccc1 (stereo not given),0.894 (inactive),-0.192,3.67 (inactive),-0.0291 (inactive),-0.834 (inactive),-1.01 (inactive),0.79,-1.35 (inactive),-2.56 (inactive),-0.774
NCCCCCNC(=O)[C@@H]1C[C@@H]2C(=O)NCC(=O)N2[C@@H]1c1cccc(OCCO)c1,1.81 (inactive),0.165,2.11 (inactive),0.282 (inactive),-0.874 (inactive),0.154 (inactive),0.121,1.44 (inactive),-0.373 (inactive),2.89
COC(=O)Cn1c(C(=O)N(C)C)cc2c1C[C@H]1CN(C(=O)c3ccccc3)[C@@](Cc3ccc(F)cc3)(C(=O)OC)[C@@H]21,-1.25 (inactive),0.523,0.628 (inactive),0.238 (inactive),0.13 (inactive),0.52 (inactive),-0.38,0.174 (inactive),-0.765 (inactive),-1.26
CN(C)C(=O)[C@@]1(CCS(=O)(=O)c2ccccc2)N=C(c2ccc(OCCCO)cc2)O[C@H]1c1ccccc1,-0.1 (inactive),0.142,28.3 (active),24.3 (active),0.873 (inactive),1.48 (inactive),-0.789,0.441 (inactive),0.114 (inactive),-0.948
